From the supplement of paper PMC6555819

Tests used:
Assay in all cases: PBM binding z-score (relative to random genomic background probes); higher = stronger binding; sequences stand for … in GC…GCGATTGACAGCGTAGAATGAAGG
[1] = test system: FXR:RXRa (NR concentration 270 nM, RXRa partner concentration 90 nM)
Summary of the method: (§1)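 For binding z-scores, the reference was random background probes on custom Agilent 4×180K protein-binding microarrays. These arrays were incubated 1 h with ligand-free nuclear receptor dimers in PBS pH 7.4, 2% milk, 0.02% Triton X-100, 1 mM DTT, 0.2 mg/mL BSA and 0.4 mg/ml salmon testes DNA. Fluorescence was scanned after antibody detection of each partner (one per run) and regression-normalized.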

[2] = test system: LXRa:RXRa (NR concentration 270 nM, RXRa partner concentration 90 nM)
Summary of the method: as §1

[3] = test system: LXRa homodimer (NR concentration 270 nM)
Summary of the method: as §1

[4] = test system: LXRb:RXRa (NR concentration 270 nM, RXRa partner concentration 90 nM)
Summary of the method: as §1

[5] = test system: LXRb homodimer (NR concentration 270 nM)
Summary of the method: as §1

[6] = test system: PPARa:RXRa (NR concentration 270 nM, RXRa partner concentration 90 nM)
Summary of the method: as §1

[7] = test system: PPARg:RXRa (NR concentration 180 nM, RXRa partner concentration 90 nM)
Summary of the method: as §1

[8] = test system: PPARg:RXRa 270nM:90nM, anti-RXR (NR concentration 270 nM, RXRa partner concentration 90 nM)
Summary of the method: as §1

[9] = test system: PPARg:RXRa 30nM:10nM, anti-RXR (NR concentration 30 nM, RXRa partner concentration 10 nM)
Summary of the method: as §1

[10] = test system: PPARg:RXRa 90nM:30nM, anti-RXR (NR concentration 90 nM, RXRa partner concentration 30 nM)
Summary of the method: as §1

[11] = test system: PPARg:RXRa DBDmut IVT, anti-RXR (DBD mutation: RXRa K156A/R161A, NR concentration 270 nM, RXRa partner concentration 90 nM)
Summary of the method: as §1

[12] = test system: PPARg:RXRa IVT, anti-PPARg (NR concentration 270 nM, RXRa partner concentration 90 nM)
Summary of the method: as §1

[13] = test system: PPARg DBDmut:RXRa IVT, anti-PPARg (DBD mutation: PPARg1 K132A/R137A, NR concentration 270 nM, RXRa partner concentration 90 nM)
Summary of the method: as §1

[14] = test system: PPARg DBDmut IVT, anti-PPARg (DBD mutation: PPARg1 K132A/R137A, NR concentration 270 nM)
Summary of the method: as §1

[15] = test system: PPARg homodimer (NR concentration 180 nM)
Summary of the method: as §1

[16] = test system: PXR:RXRa (NR concentration 270 nM, RXRa partner concentration 90 nM)
Summary of the method: as §1

[17] = test system: PXR homodimer (NR concentration 270 nM)
Summary of the method: as §1

[18] = test system: RARa:RXR (NR concentration 270 nM, RXRa partner concentration 90 nM)
Summary of the method: as §1

[19] = test system: RARa homodimer (NR concentration 270 nM)
Summary of the method: as §1

[20] = test system: RARb:RXRa (NR concentration 270 nM, RXRa partner concentration 90 nM)
Summary of the method: as §1

| Sequence | PBM binding z-score [1] | PBM binding z-score [2] | PBM binding z-score [3] | PBM binding z-score [4] | PBM binding z-score [5] | PBM binding z-score [6] | PBM binding z-score [7] | PBM binding z-score [8] | PBM binding z-score [9] | PBM binding z-score [10] | PBM binding z-score [11] | PBM binding z-score [12] | PBM binding z-score [13] | PBM binding z-score [14] | PBM binding z-score [15] | PBM binding z-score [16] | PBM binding z-score [17] | PBM binding z-score [18] | PBM binding z-score [19] | PBM binding z-score [20] |
| --- | --- | --- | --- | --- | --- | --- | --- | --- | --- | --- | --- | --- | --- | --- | --- | --- | --- | --- | --- | --- |
| TTACCAAGGTGAGCTGAGGTAGTTGATCCAACTC | -0.711 | -0.48 | -0.742 | -0.743 | -1.03 | 0.16 | -0.149 | -0.0423 | -0.136 | -0.391 | 0.816 | 1.21 | 0.143 | -0.469 | -1.15 | 0.018 | -0.878 | 1.14 | -0.894 | 0.883 |
| CCTTACGGGTCACTGACAGGTTTTAGCATTTGGA | 5.38 | 3.52 | -0.116 | 3.31 | 0.045 | 5.09 | 4.18 | 4.36 | 1.27 | 3.04 | 3.46 | 3.56 | 0.228 | 0.218 | 2.26 | 2.98 | -0.502 | 4.09 | 1.06 | 3.88 |
| ATCTTTAGGTAACCAAGTTCAGTGAATGCCGAAC | 0.613 | 1.14 | 0.896 | 0.862 | 1.2 | 0.968 | 0.323 | 0.52 | 0.251 | 0.342 | 2.35 | 1.85 | 1.09 | 1.61 | 0.811 | 2.06 | 1.53 | 1 | 0.564 | 1.31 |
| ACTTACGGGTCAGCGAGGTTATAGCACGCGTATA | 4.94 | 3.87 | 0.399 | 3.41 | 0.42 | 4.9 | 3.94 | 4.15 | 1.13 | 2.59 | 1.92 | 3.48 | 0.822 | 0.254 | 1.62 | 4.18 | 1.12 | 4.25 | 0.477 | 4.09 |
| CGTCCAAGGTCAATGCTAGGTCAGTGGAAGCATT | 6.99 | 5.73 | 3.02 | 3.78 | 0.891 | 4.81 | 4.07 | 4.24 | 1.28 | 3.23 | 3.31 | 3.57 | -0.546 | -0.435 | 5.36 | 4.87 | 1.99 | 6.1 | 1.39 | 5.17 |
| GATACAGGGTCAGCTAGAGGCCAGAGTATGGAAA | 4.81 | 2.75 | -0.32 | 2.6 | -0.659 | 4.53 | 3.81 | 3.35 | 0.742 | 2.06 | 1.03 | 2.29 | 0.139 | 0.0351 | 3.5 | 3.49 | -0.262 | 4.85 | 0.574 | 4.22 |
| CTCGAACGGTCGTGCTCAGGTGAGTATACCAAAC | -0.183 | -0.208 | -0.21 | -0.274 | -0.517 | -0.309 | -0.285 | -0.662 | -0.759 | -1.01 | 0.143 | -0.0947 | -0.8 | -0.726 | 0.0744 | -0.455 | -0.32 | -0.252 | -0.56 | 0.781 |
| TCGAGTAAGTTAGTCGGGGCATTCAGCCAACATA | -1.52 | -0.541 | -0.717 | -0.128 | -0.869 | 0.00256 | -0.588 | 0.158 | 0.928 | 0.486 | 0.848 | -0.156 | -0.534 | -0.684 | -0.634 | -0.346 | -0.239 | -0.154 | -0.863 | -0.272 |
| CAAACTAGGTCATAGGTCAAAGTCGAGCCAACCA | 7.12 | 5.85 | 3.78 | 5.36 | 1.14 | 7.84 | 12.8 | 10.5 | 11.6 | 12 | 8.12 | 8.93 | 3.18 | 1.68 | 3.4 | 5.05 | 0.241 | 7.38 | 0.929 | 4.76 |
| CCTACTGGGCCAAAGGTCATTGCTTCCAATGCTC | 4.94 | 5.17 | 4.85 | 4.86 | 0.985 | 6.51 | 11.3 | 9.77 | 10.1 | 11.1 | 5.34 | 6.61 | -0.293 | 0.248 | 2.84 | 5.39 | 1.64 | 5.98 | 0.417 | 4.49 |
| TGGCAAAGTTCAAAGGTAACGTAAGTATCCACAC | 7.23 | 6.17 | 4.18 | 4.49 | 1.25 | 5.55 | 6.74 | 7.1 | 4.38 | 6.02 | -0.0424 | 3.1 | 0.662 | 1.12 | 3.45 | 5.58 | 4.43 | 6.87 | 1.43 | 5.11 |
| GGAACGAGGGCAAGTTGATATCAGAGTTTGATGG | 0.903 | 0.358 | -0.105 | 0.453 | -0.362 | 1.73 | 1.22 | 1 | 0.0363 | 0.552 | 3.98 | 2.65 | 0.634 | 0.177 | 0.61 | 0.864 | 0.655 | 0.687 | -0.152 | 2.57 |
| CCTGCTAGGTCATGGTCAGCTAGTCTACAGTATG | 3.74 | 2.28 | -0.0362 | 1.62 | -0.295 | 3.45 | 2.38 | 2.89 | 0.503 | 1.92 | 4.65 | 3.97 | 0.24 | -0.536 | 1.4 | 1.51 | -0.479 | 2.41 | -0.496 | 4.15 |
